According to the supplement of paper PMC12582362:
Where a name gives a salt, the structure may show the parent alone. Among all 1,500 compounds or so, about 30 (2%) showed activity. The sample holds actives, similar compounds and a random draw of the others, so the mix is not that of the screen.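 How the source made its calls: active = robust z-score below -2; a few such results were not called.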

tested on: optoTopBP1 Flp-In 293 T-REx (HEK293) cells; experiment: light-induced TopBP1 condensate (nuclear foci) count, plate-normalised robust z-score vs non-control wells; higher = more TopBP1 condensates (negative = condensation inhibitor), active = hit call of the paper; conditions: 10 µM; incubation time 2 h

SMILES	light-induced TopBP1 condensate (z-score)
COc1cc(C(=O)NC2CCCNC2)cc(OC)c1OC (stereo not drawn) [Troxipide]	-0.997 (inactive)
O=C(c1cc(O)c(O)c(O)c1)c1ccc(O)c(O)c1O [Exifone]	0.683 (inactive)
CC[C@H]1OC(=O)C[C@@H](O)[C@H](C)[C@@H](O[C@@H]2O[C@H](C)[C@@H](O[C@H]3C[C@@](C)(O)[C@@H](O)[C@H](C)O3)[C@H](N(C)C)[C@H]2O)[C@@H](CC=O)C[C@@H](C)C(=O)/C=C/C(C)=C/[C@@H]1CO[C@@H]1O[C@H](C)[C@@H](O)[C@@H](OC)[C@H]1OC [Tylosin]	0.755 (inactive)
CCOC(=O)c1c(N)sc2c1CCN(Cc1ccccc1)C2 [Tinoridine hydrochloride]	0.308 (inactive)
CC(=O)OC[C@H]1O[C@@H]([S-])[C@H](OC(C)=O)[C@@H](OC(C)=O)[C@@H]1OC(C)=O.CCP(CC)CC.[Au+] [Auranofin]	-4.74 (active)
CC(C)(C)NCC(O)CSc1nc(-c2ccc(C(N)=O)s2)cs1 (stereo unspecified) [Arotinolol hydrochloride]	-0.455 (inactive)
COC(=O)Nc1nc2cc(C(=O)c3ccc(F)cc3)ccc2[nH]1 [Flubendazol]	-2.01 (active)
C[N+](C)(C)C[C@H](O)CC(=O)[O-] [Levocarnitine]	0.0352 (inactive)
CCC(C)n1ncn(-c2ccc(N3CCN(c4ccc(OCC5COC(Cn6cncn6)(c6ccc(Cl)cc6Cl)O5)cc4)CC3)cc2)c1=O (stereo unspecified) [Itraconazole]	-0.757 (inactive)
Cc1ccc(C(=O)c2cc(O)c(O)c([N+](=O)[O-])c2)cc1 [Tolcapone]	-0.692 (inactive)
CNCC[C@@H](Oc1ccccc1C)c1ccccc1 [Tomoxetine hydrochloride]	-1.4 (inactive)
OC[C@H]1O[C@@H](c2ccc(Cl)c(Cc3ccc(O[C@H]4CCOC4)cc3)c2)[C@H](O)[C@@H](O)[C@@H]1O [Empagliflozin]	0.47 (inactive)
NCCCC(O)(P(=O)(O)O)P(=O)(O)O [Alendronate sodium]	-0.706 (inactive)
CC(C(=O)O)c1ccc(C(=O)c2cccs2)cc1 (stereo not drawn) [Suprofen]	-0.434 (inactive)
CNCCCC1c2ccccc2C=Cc2ccccc21 [Protriptyline hydrochloride]	-2.86 (active)
CC(=O)[C@@]1(O)CC[C@H]2[C@@H]3C[C@H](C)C4=CC(=O)C=C[C@]4(C)[C@@]3(F)[C@@H](O)C[C@@]21C [Fluorometholone]	-0.232 (inactive)
CCCCOC(=O)c1ccccc1Nc1cccc(C(F)(F)F)c1 [Ufenamate]	-0.0275 (inactive)
Cc1ccc2c(Cl)cc(Cl)c(O)c2n1 [Chlorquinaldol]	-9.09 (active)
CN(C)C(=O)COC(=O)Cc1ccc(OC(=O)c2ccc(NC(=N)N)cc2)cc1 [Camostat mesylate]	-0.369 (inactive)
CN(C)CCN(Cc1ccc(Cl)cc1)c1ccccn1 [Chloropyramine hydrochloride]	-0.941 (inactive)
CN(c1nccc(=O)[nH]1)C1CCN(c2nc3ccccc3n2Cc2ccc(F)cc2)CC1 [Mizolastine]	-0.786 (inactive)
